Data: PubChem BioAssay
Activity calls are given as the source filed them.

Legend:
[1] = tested on: PRMT1 (protein arginine N-methyltransferase 1); experiment: PRMT1 binders on small-molecule microarrays, primary screen, biochemical, small-molecule microarray, 635 nm fluorescence (AID 1088); details: small-molecule microarray binding, higher = more signal;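 further: binding of Prmt1 protein to compounds spotted on small-molecule microarray slides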
[2] = yeast growth modulation, basal conditions, primary screen, YJM789 clinical isolate, OD600, 24 h (AID 1089);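 further: growth of clinical yeast isolate S. cerevisiae YJM 789 seeded 1000 cells per well; test concentration not given here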; details: S. cerevisiae YJM789 growth, higher = more signal, called active from +8 up or from −8 down
[3] = fission yeast growth modulation, primary screen, strain 972, OD600, 24 h, no modulator (AID 1090);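 further: basal condition with compound alone and no growth modifier present; test concentration not given here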; details: S. pombe 972 growth, higher = more signal, called active from +8 up or from −8 down
[4] = S. cerevisiae growth modulation with rapamycin, primary screen, strain BY4716, OD600, 96 h (AID 1091); details: higher = more signal, called active from +8 up or from −8 down; further: test concentration not given here
[5] = molecular target: Torsin-1A-interacting protein 2 (Homo sapiens) (UniProt Q8NFQ8); experiment: LULL1 binders on small-molecule microarray, primary screen, cell lysate, human LULL1 lysate, 635/667 nm fluorescence (AID 1092); details: hLULL1 lysate binding, 635 nm fluorescence, higher = more signal;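 further: probe is lysate of COS7 cells overexpressing human LULL1; score merges per-feature 667 nm fluorescence with signal-to-noise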
Sequence of Torsin-1A-interacting protein 2 (Homo sapiens) (Q8NFQ8 whole entry, looked up): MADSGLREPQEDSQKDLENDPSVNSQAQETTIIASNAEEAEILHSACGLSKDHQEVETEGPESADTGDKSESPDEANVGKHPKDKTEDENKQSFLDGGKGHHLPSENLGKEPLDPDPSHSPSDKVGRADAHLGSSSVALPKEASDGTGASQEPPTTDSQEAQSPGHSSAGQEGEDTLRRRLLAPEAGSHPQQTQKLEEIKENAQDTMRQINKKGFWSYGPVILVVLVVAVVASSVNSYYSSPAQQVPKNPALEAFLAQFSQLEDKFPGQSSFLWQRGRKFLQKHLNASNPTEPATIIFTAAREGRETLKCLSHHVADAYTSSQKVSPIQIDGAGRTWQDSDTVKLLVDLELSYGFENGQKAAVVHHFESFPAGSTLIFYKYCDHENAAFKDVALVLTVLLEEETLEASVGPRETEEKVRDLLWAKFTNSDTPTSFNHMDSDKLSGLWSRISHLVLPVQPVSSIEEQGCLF

[6] = E. coli growth modulation, two-sided OD650, primary screen, E. coli filamentation project, strain DRC41, 24 h (AID 1093); details: OD650, 24 h, higher = more signal, called active from +8 up or from −8 down;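 further: MC1000 strain lacking acrAB efflux and sulA so SOS filamentation is blocked; test concentration not given here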
[7] = small-molecule microarray binders of probe aLefty2, primary screen, biochemical, biotinylated probe, 635/667 nm fluorescence (AID 1094); details: higher = more signal;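 further: score merges spot fluorescence near 667 nm with spot signal-to-noise ratio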
[8] = tested on: Noggin (protein binding on small-molecule microarray); experiment: Noggin binders on small-molecule microarray, primary screen, biochemical, 635/667 nm fluorescence (AID 1095); details: 635 nm fluorescence, higher = more signal;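 further: score merges 667 nm feature fluorescence with signal to noise over triplicate slides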
[9] = molecular target: Neurogenic locus notch homolog protein 3 (Homo sapiens) (UniProt Q9UM47); experiment: NOTCH3 binders on small-molecule microarray, primary screen, biochemical, 635/667 nm fluorescence (AID 1096); details: NOTCH3 binding, 635 nm fluorescence, higher = more signal
Sequence of Neurogenic locus notch homolog protein 3 (Homo sapiens) (Q9UM47 whole entry, looked up): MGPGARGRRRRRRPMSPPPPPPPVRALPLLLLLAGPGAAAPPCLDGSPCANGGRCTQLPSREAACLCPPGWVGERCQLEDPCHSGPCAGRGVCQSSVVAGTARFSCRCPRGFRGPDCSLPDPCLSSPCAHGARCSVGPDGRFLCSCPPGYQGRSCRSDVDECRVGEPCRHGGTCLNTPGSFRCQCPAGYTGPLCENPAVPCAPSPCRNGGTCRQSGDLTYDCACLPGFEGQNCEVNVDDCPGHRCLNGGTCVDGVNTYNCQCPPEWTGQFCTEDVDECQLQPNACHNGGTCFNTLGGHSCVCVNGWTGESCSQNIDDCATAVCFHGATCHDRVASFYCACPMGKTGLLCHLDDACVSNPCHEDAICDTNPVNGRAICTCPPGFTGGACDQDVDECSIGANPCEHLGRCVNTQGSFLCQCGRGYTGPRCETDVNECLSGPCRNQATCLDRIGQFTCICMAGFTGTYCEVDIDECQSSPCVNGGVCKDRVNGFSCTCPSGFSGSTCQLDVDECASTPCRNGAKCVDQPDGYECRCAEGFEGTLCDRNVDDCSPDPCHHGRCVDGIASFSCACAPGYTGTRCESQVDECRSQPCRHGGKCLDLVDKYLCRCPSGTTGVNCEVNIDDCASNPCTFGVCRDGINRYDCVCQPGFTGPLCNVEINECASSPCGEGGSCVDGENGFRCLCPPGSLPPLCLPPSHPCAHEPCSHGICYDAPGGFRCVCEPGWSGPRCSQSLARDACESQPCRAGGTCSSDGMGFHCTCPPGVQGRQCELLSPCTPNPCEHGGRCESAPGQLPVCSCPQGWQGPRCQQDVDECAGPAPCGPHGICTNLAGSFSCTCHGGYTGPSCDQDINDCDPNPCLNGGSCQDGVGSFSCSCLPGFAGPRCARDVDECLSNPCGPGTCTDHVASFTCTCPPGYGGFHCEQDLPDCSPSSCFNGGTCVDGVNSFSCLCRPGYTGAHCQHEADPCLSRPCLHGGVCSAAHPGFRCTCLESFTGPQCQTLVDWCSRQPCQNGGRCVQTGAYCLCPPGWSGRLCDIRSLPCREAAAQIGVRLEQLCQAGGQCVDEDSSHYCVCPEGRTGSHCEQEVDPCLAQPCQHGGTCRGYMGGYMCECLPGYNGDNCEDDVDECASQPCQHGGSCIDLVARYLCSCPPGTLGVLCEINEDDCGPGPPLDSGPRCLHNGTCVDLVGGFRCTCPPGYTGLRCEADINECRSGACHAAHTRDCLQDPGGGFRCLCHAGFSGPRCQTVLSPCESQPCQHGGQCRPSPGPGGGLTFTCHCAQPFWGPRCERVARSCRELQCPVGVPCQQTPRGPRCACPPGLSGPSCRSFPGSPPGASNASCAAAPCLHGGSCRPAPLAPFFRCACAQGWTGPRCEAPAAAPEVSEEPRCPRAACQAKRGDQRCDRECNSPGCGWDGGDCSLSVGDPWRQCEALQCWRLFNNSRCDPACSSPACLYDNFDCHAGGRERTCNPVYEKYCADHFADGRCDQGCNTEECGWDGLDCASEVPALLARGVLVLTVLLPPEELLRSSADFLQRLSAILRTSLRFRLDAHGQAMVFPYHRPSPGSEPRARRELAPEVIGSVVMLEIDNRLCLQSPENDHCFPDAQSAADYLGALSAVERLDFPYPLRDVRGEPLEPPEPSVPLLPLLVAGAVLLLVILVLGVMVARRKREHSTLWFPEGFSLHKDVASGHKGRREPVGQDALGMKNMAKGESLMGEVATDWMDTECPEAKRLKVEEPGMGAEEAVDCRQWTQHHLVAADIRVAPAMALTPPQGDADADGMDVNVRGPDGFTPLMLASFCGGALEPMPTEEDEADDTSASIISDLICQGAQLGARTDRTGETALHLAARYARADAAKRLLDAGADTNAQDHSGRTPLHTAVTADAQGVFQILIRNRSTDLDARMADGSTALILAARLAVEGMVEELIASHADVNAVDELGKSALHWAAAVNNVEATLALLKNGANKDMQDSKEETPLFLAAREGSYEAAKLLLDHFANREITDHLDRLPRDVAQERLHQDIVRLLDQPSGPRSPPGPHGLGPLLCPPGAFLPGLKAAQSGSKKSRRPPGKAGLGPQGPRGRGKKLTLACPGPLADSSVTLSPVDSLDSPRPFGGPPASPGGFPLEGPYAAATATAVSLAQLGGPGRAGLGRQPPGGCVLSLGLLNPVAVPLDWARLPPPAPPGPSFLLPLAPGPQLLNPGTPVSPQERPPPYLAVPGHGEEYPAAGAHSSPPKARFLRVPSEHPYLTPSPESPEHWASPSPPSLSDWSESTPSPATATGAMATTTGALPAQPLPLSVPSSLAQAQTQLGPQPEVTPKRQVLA

[10] = small-molecule microarray binders of probe aEGFR, primary screen, biochemical, biotinylated probe, 635/667 nm fluorescence (AID 1097); details: higher = more signal;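 further: probe is a biotinylated anti-EGFR antibody binding compounds printed on slides; score combines fluorescence near 667 nm and signal to noise of each spot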
[11] = tested on: Plasmodium falciparum Sir2 (PF13_0152, Sir2A); experiment: pfSir2 binders on small-molecule microarrays, primary screen, biochemical, small-molecule microarray, 635 nm fluorescence (AID 1098); details: small-molecule microarray binding, fluorescence 635 nm; higher = more signal;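 further: score merges spot fluorescence intensity with its signal-to-noise ratio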
[12] = small-molecule microarray binders of probe aDKK1, primary screen, biochemical, biotinylated probe, 635/667 nm fluorescence (AID 1099); details: higher = more signal;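 further: score merges 667nm spot fluorescence with signal to noise across triplicate slides; reference of the scale not given here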
[13] = small-molecule microarray binders of probe aCHRDL2, primary screen, biochemical, biotinylated probe, 635/667 nm fluorescence (AID 1100); details: higher = more signal
[14] = splicing luciferase reporter signal modulators, primary screen, spliceosome inhibition project, cell-based, HEK293, splice +/- reporter (AID 1101); details: luminescence, 24 h, higher = more signal, called active from +8 up or from −8 down;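 further: HEK293 cells carrying a splicing-competent luciferase reporter gene; test concentration not given here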
[15] = molecular target: Fibroblast growth factor 10 (Homo sapiens) (UniProt O15520); experiment: FGF10 binders on small-molecule microarrays, primary screen, biochemical, small-molecule microarray, 635 nm fluorescence (AID 1102); details: FGF10 binding, fluorescence 635 nm, higher = more signal
Sequence of Fibroblast growth factor 10 (Homo sapiens) (O15520 whole entry, looked up): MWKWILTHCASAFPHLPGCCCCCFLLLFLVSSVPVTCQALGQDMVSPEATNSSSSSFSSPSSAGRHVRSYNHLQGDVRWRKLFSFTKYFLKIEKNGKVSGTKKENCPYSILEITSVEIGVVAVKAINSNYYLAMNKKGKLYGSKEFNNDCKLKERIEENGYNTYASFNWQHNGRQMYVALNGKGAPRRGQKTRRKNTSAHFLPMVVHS

[16] = tested on: glycogen synthase kinase-3 (GSK3A per assay name; protocol says GSK3B); experiment: GSK3 binders on small-molecule microarrays, primary screen, biochemical, small-molecule microarray, 635 nm fluorescence, GSK3A (AID 1103); details: small-molecule microarray binding, fluorescence 635 nm; higher = more signal; further: the record names both GSK3A and GSK3B
[17] = molecular target: Epidermal growth factor receptor (Homo sapiens) (UniProt P00533); experiment: EGFR binders on small-molecule microarrays, primary screen, biochemical, small-molecule microarray, 635 nm fluorescence (AID 1104); details: EGFR binding, higher = more signal;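 further: score merges 667 nm emission intensity with spot signal to noise over triplicate slides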
Sequence of Epidermal growth factor receptor (Homo sapiens) (P00533 whole entry, looked up): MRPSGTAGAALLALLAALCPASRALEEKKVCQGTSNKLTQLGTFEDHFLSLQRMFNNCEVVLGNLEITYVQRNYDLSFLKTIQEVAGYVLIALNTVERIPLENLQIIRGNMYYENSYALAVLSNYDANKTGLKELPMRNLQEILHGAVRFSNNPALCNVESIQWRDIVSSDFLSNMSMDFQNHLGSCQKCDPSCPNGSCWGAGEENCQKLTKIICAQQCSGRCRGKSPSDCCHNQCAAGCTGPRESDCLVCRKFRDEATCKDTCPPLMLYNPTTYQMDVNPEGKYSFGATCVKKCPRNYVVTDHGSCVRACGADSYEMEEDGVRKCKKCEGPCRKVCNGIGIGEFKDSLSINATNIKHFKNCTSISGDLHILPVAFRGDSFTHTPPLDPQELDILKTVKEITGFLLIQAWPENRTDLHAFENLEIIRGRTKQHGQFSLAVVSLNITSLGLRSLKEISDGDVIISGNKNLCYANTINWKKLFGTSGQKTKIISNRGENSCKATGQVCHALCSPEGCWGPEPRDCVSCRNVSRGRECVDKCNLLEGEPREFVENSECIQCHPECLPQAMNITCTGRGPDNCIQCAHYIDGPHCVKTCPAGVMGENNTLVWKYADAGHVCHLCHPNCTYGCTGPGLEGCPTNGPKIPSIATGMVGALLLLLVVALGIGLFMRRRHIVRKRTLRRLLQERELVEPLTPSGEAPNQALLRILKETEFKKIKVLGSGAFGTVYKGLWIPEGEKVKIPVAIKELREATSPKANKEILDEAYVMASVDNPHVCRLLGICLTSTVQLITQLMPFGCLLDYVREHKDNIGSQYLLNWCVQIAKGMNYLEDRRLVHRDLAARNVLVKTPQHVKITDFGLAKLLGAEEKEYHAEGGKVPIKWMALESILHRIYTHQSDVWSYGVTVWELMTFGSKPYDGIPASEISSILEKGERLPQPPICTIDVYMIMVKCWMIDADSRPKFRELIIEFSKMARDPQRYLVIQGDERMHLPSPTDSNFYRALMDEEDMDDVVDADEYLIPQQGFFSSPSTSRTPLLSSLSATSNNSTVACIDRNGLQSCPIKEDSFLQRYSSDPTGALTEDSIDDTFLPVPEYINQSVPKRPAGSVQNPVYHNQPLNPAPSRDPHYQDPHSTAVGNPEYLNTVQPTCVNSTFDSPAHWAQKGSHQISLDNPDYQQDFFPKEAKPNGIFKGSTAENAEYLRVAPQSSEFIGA

[18] = molecular target: Follistatin-related protein 3 (Homo sapiens) (UniProt O95633); experiment: FSTL3 binders on small-molecule microarrays, primary screen, biochemical, small-molecule microarray, 635 nm fluorescence (AID 1105); details: FSTL3 binding, higher = more signal;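 further: score merges emission near 667 nm and signal to noise per printed spot across three slides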
Sequence of Follistatin-related protein 3 (Homo sapiens) (O95633 whole entry, looked up): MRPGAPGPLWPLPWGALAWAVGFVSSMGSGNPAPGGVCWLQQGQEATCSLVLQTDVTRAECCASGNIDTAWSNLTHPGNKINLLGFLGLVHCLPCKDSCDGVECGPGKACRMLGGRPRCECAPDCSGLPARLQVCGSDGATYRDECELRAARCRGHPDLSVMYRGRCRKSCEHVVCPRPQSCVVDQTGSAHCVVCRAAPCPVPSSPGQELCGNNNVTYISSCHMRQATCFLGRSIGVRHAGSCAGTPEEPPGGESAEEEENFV

[19] = molecular target: Dickkopf-related protein 1 (Homo sapiens) (UniProt O94907); experiment: DKK1 binders on small-molecule microarrays, primary screen, biochemical, small-molecule microarray, 635 nm fluorescence scan (AID 1106); details: DKK1 binding, higher = more signal;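 further: score merges emission near 667 nm with signal to noise over three replicate slides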
Sequence of Dickkopf-related protein 1 (Homo sapiens) (O94907 whole entry, looked up): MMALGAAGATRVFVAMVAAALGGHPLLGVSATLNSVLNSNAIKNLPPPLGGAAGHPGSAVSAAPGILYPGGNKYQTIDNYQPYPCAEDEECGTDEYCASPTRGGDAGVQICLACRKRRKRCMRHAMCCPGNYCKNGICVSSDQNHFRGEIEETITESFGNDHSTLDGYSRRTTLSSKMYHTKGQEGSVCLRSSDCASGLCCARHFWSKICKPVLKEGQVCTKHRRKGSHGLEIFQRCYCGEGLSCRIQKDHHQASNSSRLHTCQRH

[20] = tested on: Inhibin beta A chain (activin A); experiment: INHBA (activin A) binders on microarrays, primary screen, biochemical, small-molecule microarray, 635 nm fluorescence scan (AID 1107); details: small-molecule microarray binding, higher = more signal;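 further: mouse activin A protein probed at 4.33 µg/mL on printed slides; score merges bound-protein fluorescence near 667 nm with spot signal-to-noise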

CC(C)[Si](C#CCCc1ccccc1)(O[C@H](c1ccccc1)c1cn(Cc2ccccc2)nn1)C(C)C
composite z-score [1]: 1.25
z-score [2]: -1.17 (inactive)
z-score [3]: -12.3 (active)
z-score [4]: -0.778 (inactive)
composite z-score [5]: 0.958
z-score [6]: 0.791 (inactive)
composite z-score [7]: -0.0095
composite z-score [8]: 0.797
composite z-score [9]: 1.13
composite z-score [10]: 0.0276
composite z-score [11]: 0.431
composite z-score [12]: -0.069
composite z-score [13]: -0.496
z-score [14]: 0.105 (inactive)
composite z-score [15]: 0.559
composite z-score [16]: 1.28
composite z-score [17]: 0.618
composite z-score [18]: 0.773
composite z-score [19]: 0.611
composite z-score [20]: 0.152

CO[C@H]1O[C@H](CO)[C@@H](OC(=O)Nc2ccccc2)[C@H](OC(=O)Nc2ccccc2)[C@H]1OC(=O)Nc1ccccc1
composite z-score [1]: 1.43
z-score [2]: 1.55 (inactive)
z-score [3]: 0.759 (inactive)
z-score [4]: 0.997 (inactive)
composite z-score [5]: 3.49
z-score [6]: 0.758 (inactive)
composite z-score [7]: -0.134
composite z-score [8]: 0.772
composite z-score [9]: 0.814
composite z-score [10]: -0.0978
composite z-score [11]: 1.48
composite z-score [12]: -0.0074
composite z-score [13]: -0.0165
z-score [14]: -0.405 (inactive)
composite z-score [15]: 1.48
composite z-score [16]: 1.25
composite z-score [17]: 0.0428
composite z-score [18]: 0.41
composite z-score [19]: 0.183
composite z-score [20]: 0.232

CN(C)C(=O)[C@@]1(Cc2ccccc2CN=[N+]=[N-])COC(c2ccc(OCCCO)cc2)=N1
composite z-score [1]: 0.688
z-score [2]: -0.352 (inactive)
z-score [3]: -7.06 (inactive)
z-score [4]: 31.3 (active)
composite z-score [5]: 2.65
z-score [6]: 2.21 (inactive)
composite z-score [7]: 0.0781
composite z-score [8]: -0.543
composite z-score [9]: 0.132
composite z-score [10]: -0.152
composite z-score [11]: 0.508
composite z-score [12]: 0.42
composite z-score [13]: 1.01
z-score [14]: -0.51 (inactive)
composite z-score [15]: -0.0391
composite z-score [16]: -0.958
composite z-score [17]: -0.916
composite z-score [18]: -0.522
composite z-score [19]: -1.19
composite z-score [20]: 0.744
